Assay outcomes: PubChem, National Center for Advancing Translational Sciences (NCATS)
Vaccinia mCherry: inhibitors of vaccinia virus infection (mCherry reporter signal); Vaccinia virus mCherry reporter infection, fluorescence; Potency, µM (doses to about 36.5 µM), without a hit: at the highest dose activity change, negative = inhibition, actives largely listed as inhibitors; 310,000 compounds, 0.63% hits; calls by dose curve; tested in A549 cells; further: on the % scale 0 is the no-effect control and ±100 the full control effect; nearly all actives have a fitted effect of over 35% in size
Vaccinia Venus: vaccinia inhibition (Venus reporter). Vaccinia virus Venus reporter expression, fluorescence. Potency, µM (series often up to 36.5 µM), without a hit: at the highest dose activity change, negative = inhibition, usual class: inhibitors. 330,000 compounds, 0.46% hits. AID 720580; calls by dose curve; tested in A549 cells; further: on the % scale 0 is the no-effect control and ±100 the full control effect; nearly all actives have a fitted effect of over 30% in size
NS1 function inh: blocks influenza NS1 protein function; Potency, µM (titrated, usually from 46.1 µM), for inactives: at the top dose activity, positive = more growth; 270,000 compounds, 0.4% hits; AID 2326; calls by dose curve; further: actives are rising curves; nearly all actives have a fitted effect of over 50% in size
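A cell-based growth assay was used: compounds that relieve NS1-induced slow growth of budding yeast raise OD600. Assay medium was yeast nitrogen base with ammonium sulphate and -URA supplement, pH 6.0, with 2% galactose.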
HCV inh: HCV inhibition | Potency, µM (titrated, usually from 41.8 µM), without a hit: at the top dose activity change, negative = inhibition, most hits filed as inhibitors | AID 651820 | Huh7.5.1 HCVcc-Cre infection, luciferase reporter, 44 h | 340,000 compounds, 3.4% hits; further: on the % scale 0 is the no-effect control and ±100 the full control effect
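Seed cells (1,000/well) for 4 h; treat with compound and infect with HCVcc-Cre, moi about 0.5. Incubate 44 h, then detect luciferase activity.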
Pf growth 96h: P. falciparum growth inhibition at 96 hour, primary screen for plastid delayed-death inhibitors; P. falciparum luciferase reporter growth, 96 h; Potency, µM (titrated, usually from 28.7 µM), inactives show at the highest dose activity change, negative = inhibition, actives largely listed as inhibitors; 320,000 compounds, 6.9% hits; AID 504834; further: on the % scale 0 is the no-effect control and ±100 the full control effect
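Parasite growth measured via integrated firefly luciferase reporter in P. falciparum. Infected erythrocytes at 2% hematocrit, 0.05% parasitemia final were treated 96 hours at 37 C under 5% CO2, and luminescence was read.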
Pf growth 48h: P. falciparum growth inhibition at 48 hours (one generation); P. falciparum luciferase growth in erythrocytes, 48 h; Potency, µM (titrated, usually from 28.7 µM), without a hit: at the top dose activity change, negative = inhibition, usual class: inhibitors; 310,000 compounds, 5.9% hits; further: on the % scale 0 is the no-effect control and ±100 the full control effect
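Here the parasites carry a stable luciferase gene and grow inside erythrocytes in Albumax-based RPMI medium with compound for one erythrocytic cycle. Activity is scored as loss of luminescent signal.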
* = called active by the depositor; [ ] = dose if it differs, or a comment. The list is not random: actives were taken first. Their share in the collection is about 11%. Unless noted, the call rests on the fitted dose curve; in most records, active means well fitted inhibition curve with a large enough effect; inconclusive means small, poorly fitted or top-dose-only effect, or another doubt; inactive means no such curve, though single readings can be large or run the other way. Potency means the concentration at half of the fitted maximal effect.

Cc1ccc(-c2cnco2)cc1 was read as NS1 function inh -1.3%, HCV inh 7.3%, Pf growth 96h 14.0% and Pf growth 48h 35.6%.
`CN1CCN(C(=O)C2CCC(=O)N(CCc3cccc(F)c3)C2)CC1` (stereo not given) gave Vaccinia mCherry inactive, Vaccinia Venus -9.1%, NS1 function inh 29.1%, HCV inh 13.2%, Pf growth 96h 9.28µM* and Pf growth 48h inconclusive.
COc1ccc(C(=O)COC(=O)c2ccccc2C(=O)N(C)c2ccccc2)c(OC)c1 was read as Vaccinia mCherry -0.3%, Vaccinia Venus -15.9%, HCV inh inconclusive, Pf growth 96h 0.0% and Pf growth 48h inconclusive.
For COc1cc2c(NC3CCN(C)CC3)nc(N3CCN(C)CC3)nc2cc1OCCOCCN(C)C the results were Vaccinia mCherry -20.1% and Vaccinia Venus -18.5%.
Oc1cc(Nc2ccccc2)cc2cccnc12 was read as Pf growth 96h 2.62µM* and Pf growth 48h 2.08µM*.
Screening O=C(O)c1cccc(N2C(=O)c3cc4cccc(Br)c4cc3C2=O)c1 returned Vaccinia mCherry -13.7%, Vaccinia Venus 1.0%, NS1 function inh 4.5%, HCV inh 16.5%, Pf growth 96h -19.2% and Pf growth 48h 4.0%[0.00184 µM].
COc1ccc(C(=O)Nc2cccc(S(=O)(=O)N(C)C)c2)cc1S(=O)(=O)N1CCOCC1 was read as Vaccinia mCherry -5.3%, Vaccinia Venus -10.9% and HCV inh inconclusive.
Cc1ccc(C(=O)N2CCN(c3ccc(NC(=O)c4ccc5c(c4)OCCO5)cc3)CC2)cc1 was read as Vaccinia mCherry -23.1%, Vaccinia Venus -7.6%, NS1 function inh 13.6%, HCV inh 2.82µM*, Pf growth 96h inconclusive and Pf growth 48h inconclusive.
`CCOC(=O)/C=C1\CN(Cc2cc(OC)c(OC)c(OC)c2)S(=O)(=O)c2ccccc21` gave Vaccinia mCherry -1.8%, Vaccinia Venus inconclusive, NS1 function inh -7.3%, HCV inh 3.16µM*, Pf growth 96h inconclusive and Pf growth 48h inconclusive.
Screening CCn1cnc2cc(NC(=O)c3cccs3)ccc21 returned Vaccinia mCherry -7.9%, Vaccinia Venus -4.9%, NS1 function inh -7.8%, HCV inh -4.7%, Pf growth 96h 142.9% and Pf growth 48h 66.2%.
`CC(C)CNS(=O)(=O)c1ccc(CCC(=O)Nc2ccc3c(c2)OCCO3)cc1` gave Vaccinia Venus -21.4%, NS1 function inh -5.4%, HCV inh 5.1%, Pf growth 96h 226.3% and Pf growth 48h 11.7µM*.
CCOC(=O)c1ccc(-n2c(C)ccc2C)cc1 was read as Vaccinia mCherry inactive, Vaccinia Venus -9.5%, NS1 function inh 8.2%, HCV inh 32.3%, Pf growth 96h 7.38µM* and Pf growth 48h -22.6%.
For Cc1sc(=NC(=O)c2ccco2)n(C)c1-c1ccc(Cl)cc1 the results were Vaccinia mCherry -9.4%, Vaccinia Venus -9.2%, NS1 function inh -14.1%, HCV inh inconclusive, Pf growth 96h 10.4µM* and Pf growth 48h inconclusive.
Cc1cc(C)c(C#N)c(SCC(=O)Nc2ccc3c(c2)OCO3)n1 was read as Vaccinia mCherry -10.2%, Vaccinia Venus -13.1%, NS1 function inh -0.3%, HCV inh inconclusive, Pf growth 96h 132.5% and Pf growth 48h 99.0%.
Screening Cc1cc(NC(=O)CCCn2cnc([N+](=O)[O-])n2)no1 returned Vaccinia mCherry -14.7%, Vaccinia Venus -8.1%, NS1 function inh -0.5%, HCV inh 1.8%, Pf growth 96h 20.8% and Pf growth 48h 3.3%.
For COc1ccc(CN2C(=O)C(C)Nc3ncnc(N4CCN(c5ccccn5)CC4)c32)cc1 (stereo not given) the results were Vaccinia mCherry -1.5%, Vaccinia Venus -26.4% and HCV inh inconclusive.
For CC(NC(=O)CNC(=O)c1cccc(Cl)c1)c1ccccc1 (stereo not given) the results were NS1 function inh 3.4%, HCV inh 3.2%, Pf growth 96h inconclusive and Pf growth 48h 16.6%.
CO/N=C/CC(=O)Nc1ccc(F)cc1F was read as Vaccinia mCherry -4.2%, Vaccinia Venus -17.4%, NS1 function inh 3.3%, HCV inh 2.9%, Pf growth 96h -2.7% and Pf growth 48h 10.5%.
CN(C)S(=O)(=O)c1cccc(NC(=O)CSc2ncnc3ccccc23)c1 was read as Vaccinia mCherry inconclusive, Vaccinia Venus inconclusive, NS1 function inh 0.6%, HCV inh 7.94µM*, Pf growth 96h inconclusive and Pf growth 48h inconclusive.
Screening COc1ccccc1NC(=O)CCn1nc(-c2ccccc2)c2ccccc2c1=O returned Vaccinia mCherry -8.7% and Vaccinia Venus -10.6%.
Screening CC(C)C[C@H]1CNC(=S)N1CC1CCCN1C[C@H](Cc1ccccc1)N1C[C@H](Cc2ccc(O)cc2)N(CC2CCCCC2)C1=S (stereo not given in full) returned Vaccinia mCherry inconclusive, Vaccinia Venus inconclusive and HCV inh 10µM*.
Cc1ccc(C)c(Cn2c3ccccc3c3cnn(CC(=O)NCCCc4ccccc4)c(=O)c32)c1 was read as Vaccinia mCherry -13.1% and Vaccinia Venus -16.3%.
For NC(=O)CSc1nnc(Cn2cnc3ccccc32)o1 the results were HCV inh 3.0%, Pf growth 96h 69.3% and Pf growth 48h 54.3%.
`CC(=NNC(=S)N1CCCCC1)c1cccc(C)n1` gave Vaccinia mCherry 0.316µM*, Vaccinia Venus inconclusive and HCV inh -69.8%.
Screening CC(C)(Oc1ccc(Cl)cc1)C(=O)NC1CCCCC1 returned Vaccinia mCherry -22.9%, Vaccinia Venus -11.7%, HCV inh 20.2%, Pf growth 96h -1.6% and Pf growth 48h 11.7µM*.
`Cc1ccc(C(=O)N(C)Cc2ccccc2)cc1S(=O)(=O)N1CCOCC1` gave Vaccinia mCherry -1.1%, Vaccinia Venus -11.3%, NS1 function inh -1.2%, Pf growth 96h 23.0% and Pf growth 48h -28.6%.
`O=C(NC1CCCCC1)C(c1cccs1)N(Cc1cccs1)C(=O)c1ccco1` (stereo not given) gave Vaccinia mCherry -15.7%, Vaccinia Venus -2.7%, NS1 function inh -3.1%, HCV inh 2.3% and Pf growth 48h 14.7µM*.
NC(=O)c1ccsc1NC(=O)CS(=O)(=O)c1ccccc1 was read as Vaccinia mCherry inactive, Vaccinia Venus -1.4%, HCV inh 11.9%, Pf growth 96h 50.7% and Pf growth 48h 51.8%.
